Values joined by “and” are separate entries in the source; they are usually repeats but may differ in a detail not shown here. Equal entries are not always repeated. A number with no mark means an inactive call. Active and inactive are the calls of the source.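 Rule for the calls: active = inhibition at or above 50% relative to wild type and mutant plate controls; inactive = inhibition below 50%.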

For orientation: inhibition means the drop in the measured response relative to a control, in per cent.

This test can be described thus: inhibitors of Chlamydomonas gravitaxis, primary screen, whole organism, Chlamydomonas reinhardtii, WT vs cilia-less mutant, absorbance, 96-well (AID 463189).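 Note: 0% = wild type cc124 cells in DMSO and 100% = ciliumless bld1 mutant cells.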 The note with it: OD600 absorbance, 2 days, at 10 µM, active compounds read high.
Consider `Nc1ncnc2c1ncn2[C@@H]1O[C@H](COP(=O)(O)CP(=O)(O)OP(=O)(O)O)[C@H](O)C1O` (stereo partly drawn), for which the inhibition was 8.43%.

For the compound `NC(N)=NOCC[C@H](N)C(=O)O`, the inhibition is -0.094%.

Turning to `CCCN(CCC)[C@@H]1CCc2c(F)ccc(O)c2C1`, the inhibition was -5.24%. `N[C@H](CCCCCP(=O)(O)O)C(=O)O`: the inhibition was -8.7%. Next, `c1ccc2cc(CC3=NCCN3)ccc2c1`: 1.93%; `CCCN1CCO[C@@H]2c3cc(O)ccc3OC[C@H]21`: 3.37% and -1.05%; `CC1Cc2cc3c(cc2C(c2ccc(N)cc2)=NN1)OCO3` (stereo not drawn): 0.595%.

In the case of `C[N+](C)(C)CC(=O)O`, the inhibition was 3.38%. Next, `CN[C@@H]1C[C@@H](c2ccc(Cl)c(Cl)c2)c2ccccc21`: 129% (active); `c1ccc2c(N3CCNCC3)cccc2c1`: 5.44%; `Fc1ccc(C(OCCN2CCN(CCCc3ccccc3)CC2)c2ccc(F)cc2)cc1`: 12.7%. Under `CN(N=O)c1ccc(O)c(O)c1` stands 1.04%; under `Cc1cccc(C)c1NC1=NCCCS1`, 6.94%; under `CCCCCCC(C)(C)c1ccc([C@@H]2C[C@H](O)CC[C@H]2CCCO)c(O)c1`, -3.04%. Under `C[N+](C)(C)CCOC(=O)CBr` stands 0.371%; under `COC(=O)c1cc2c(cn1)[nH]c1ccccc12`, 2.96%; under `Cc1ccc(S(=O)(=O)N[C@@H](CCCCN)C(=O)CCl)cc1`, 5.31%. With `CCOC(=O)c1ncn2c1[C@@H]1CCCN1C(=O)c1cc(OC)ccc1-2`, the inhibition is 6.1%.

On to `CCCN(CCC)C1CCc2ccc(O)cc2C1` (stereo not drawn), for which the inhibition is 1.06%. Under `S=C=Nc1cccc(C2(N3CCCCC3)CCCCC2)c1` stands 10.2%; under `CC(=O)[C@H]1CCC2C3CC[C@H]4C[C@H](O)CC[C@]4(C)C3CC[C@@]21C` (stereo partly drawn), 0.863%; under `CC(=O)c1c(O)c(C)c(O)c(Cc2c(O)c3c(c(C(=O)/C=C/c4ccccc4)c2O)OC(C)(C)C=C3)c1O`, -7.31%. Under `CO[C@H]1CC=C2CCN3CCC4=C(CC(=O)OC4)[C@]23C1` stands 0.879%; under `C=CCN1CCC23c4c5ccc(O)c4O[C@H]2C(=O)CC[C@@]3(O)C1C5` (stereo partly drawn), 4.89%. In the case of `CN1C(=O)CCS(=O)(=O)C1c1ccc(Cl)cc1` (stereo not drawn), the inhibition is 9.97%.

In the case of `CN1C2CCC1CC(OC(c1ccccc1)c1ccccc1N)C2` (stereo not drawn), the inhibition is -4.19%. Under `COc1ccc2c3c1O[C@H]1C(=O)CC[C@@]4(O)C(C2)N(CC2CC2)CCC314` (stereo partly drawn) stands 3.52%; under `CNCCc1ccc(O)c(O)c1`, 8.08%. Next, `COc1ccc2[nH]cc(CCN)c2c1`: 3.77%. In the case of `CC[C@@]1(O)C(=O)OCc2c1cc1n(c2=O)Cc2cc3ccccc3nc2-1`, the inhibition is 23.3%. Under `C[C@]12CC[C@@H](O)CC1CC[C@@H]1[C@@H]2CC[C@]2(C)C(=O)CC[C@@H]12` (stereo partly drawn) stands 0.791%; under `CCCN(CCC)[C@H]1CCc2c(F)ccc(O)c2C1`, -6.79%. Next, `CC(C)(C)c1o[nH]c(=O)c1CC(N)C(=O)O` (stereo not drawn): 0.571%. Next, `C[C@@H]1O[C@@H](O[C@H]2C[C@@H](O)[C@]3(CO)[C@@H]4C(CC[C@]3(O)C2)[C@@]2(O)CC[C@H](C3COC(=O)C3)[C@@]2(C)C[C@H]4O)[C@H](O)[C@H](O)[C@H]1O` (stereo partly drawn): 0.796%. Turning to `CC(C)c1cccc(C(C)C)c1O`, the inhibition was -3.28%. `COc1cc(C(O)CN)ccc1O` (stereo not drawn): the inhibition is 2.77%.

As to `O=C(O)[C@@H]1CCN1`, the inhibition is 2.04%. On to `O=C1C=CC(=O)C=C1`, for which the inhibition is -11.2%.
